In PubChem BioAssay (Tox21) one finds Potency data, which are given here for 28 compounds.

Assay [1] can be described thus: qHTS assay to identify small molecule agonists of the vitamin D receptor (VDR) signaling pathway - cell viability counter screen (AID 743224). Also: nearly all actives have a fitted effect of over 50% in size. Also: potency is read from the fitted curve at half-maximal effect. In a few lines:
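VDR-bla cells, 4 h after plating, exposed to compounds for 16 h at 37C; viability then read in the same wells as CellTiter-Glo luminescence after 30 min at room temperature, following the bla FRET read.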
For orientation: qHTS replaces the single test concentration by a dilution series.

The nature of assay [2]: qHTS assay to identify small molecule antagonists of the vitamin D receptor (VDR) signaling pathway - cell viability counter screen (AID 743225). Also: nearly all actives have a fitted effect of over 50% in size. Also: potency is read from the fitted curve at half-maximal effect. The gist of the method:
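Viability counter screen run in the same wells as the beta-lactamase reporter assay: HEK 293T VDR-UAS-bla cells, 16 h compound exposure at 37C with 3 nM (final) 1-alpha,25-dihydroxyvitamin D3. CellTiter-Glo luminescence, 30 min, room temperature.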

The nature of assay [3]: qHTS assay to identify small molecule agonists of the endoplasmic reticulum stress response signaling pathway - cell viability counter screen (AID 1159517; calls by dose curve; also: nearly all actives have a fitted effect of over 50% in size; also: potency is read from the fitted curve at half-maximal effect). The gist of the method:
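Cells, HeLa ESRE-bla; density, 1,500/well; dosing, 5 hr at 37 C, 5% CO2; readout, CellTiter-Glo luminescence after 30 min RT.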

A short description of assay [4]: qHTS assay to identify small molecule antagonists of the retinoid-related orphan receptor gamma (ROR-gamma) signaling pathway - cell viability counter screen (AID 1159520). Also: nearly all actives have a fitted effect of over 50% in size. Also: potency is read from the fitted curve at half-maximal effect. In a few lines: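 Cytotoxicity was read from cellular ATP (CellTiter-Glo luminescence) after 16 hr at 37 C with 1 uM doxycycline induction. The inducer was added 2 hr after compound transfer to Tet-on ROR gamma CHO cells.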

Assay [5] has as its target Nuclear receptor ROR-gamma (Homo sapiens) (UniProt P51449). In words: qHTS assay to identify small molecule antagonists of the retinoid-related orphan receptor gamma (ROR-gamma) signaling pathway (AID 1159521; also: nearly all actives have a fitted effect of over 50% in size; also: potency is read from the fitted curve at half-maximal effect). The gist of the method: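 Luminescence readout (ONE-Glo, 30 min RT) after 16 h doxycycline induction; loss of signal scored as antagonism. CHO cells with TET-inducible RORγ and RORE-LUC reporter; compounds added 2 h before 1 uM final doxycycline.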

Assay [6] can be described thus: qHTS assay to identify small molecule agonists of the AP-1 signaling pathway - cell viability counter screen (AID 1159525; calls by dose curve; also: nearly all actives have a fitted effect of over 55% in size; also: potency is read from the fitted curve at half-maximal effect). In a few lines: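 Luminescent ATP readout (Cell Titer Glo, 30 min RT), normalised to DMSO and tetra n-octyl ammonium bromide controls. Cells were ME-180 AP-1-bla in 0.5% dialyzed FBS Opti-MEM, with a 5 h, 37 °C compound exposure.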
Assay [7] can be described thus: qHTS assay to identify small molecule agonists of the RXR signaling pathway - cell viability counter screen (AID 1159529). Also: nearly all actives have a fitted effect of over 50% in size. Also: potency is read from the fitted curve at half-maximal effect. In a few lines:
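Luminescence from CellTiter-Glo (30 min, RT) measured viability in the same wells as the beta-lactamase reporter readout. Cells: GeneBLAzer RXR-alpha HEK 293T, 2% charcoal-stripped FBS. Compound exposure 16 hr, 37 C.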

The target of assay [8] is Retinoic acid receptor RXR-alpha (Homo sapiens) (UniProt P19793). Nature of the assay: qHTS assay to identify small molecule agonists of the RXR signaling pathway (AID 1159527; calls by dose curve; also: nearly all actives have a fitted effect of over 35% in size). The gist of the method: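 Agonist mode; 9-cis retinoic acid positive control. HEK 293T UAS-bla reporter cells, 2% charcoal-stripped FBS, 16 hr compound exposure at 37 C/5% CO2. LiveBLAzer B/G FRET substrate 2 hr RT; ex 405, em 460/530 nm.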
Chain of Retinoic acid receptor RXR-alpha (Homo sapiens) (P19793 whole entry, looked up): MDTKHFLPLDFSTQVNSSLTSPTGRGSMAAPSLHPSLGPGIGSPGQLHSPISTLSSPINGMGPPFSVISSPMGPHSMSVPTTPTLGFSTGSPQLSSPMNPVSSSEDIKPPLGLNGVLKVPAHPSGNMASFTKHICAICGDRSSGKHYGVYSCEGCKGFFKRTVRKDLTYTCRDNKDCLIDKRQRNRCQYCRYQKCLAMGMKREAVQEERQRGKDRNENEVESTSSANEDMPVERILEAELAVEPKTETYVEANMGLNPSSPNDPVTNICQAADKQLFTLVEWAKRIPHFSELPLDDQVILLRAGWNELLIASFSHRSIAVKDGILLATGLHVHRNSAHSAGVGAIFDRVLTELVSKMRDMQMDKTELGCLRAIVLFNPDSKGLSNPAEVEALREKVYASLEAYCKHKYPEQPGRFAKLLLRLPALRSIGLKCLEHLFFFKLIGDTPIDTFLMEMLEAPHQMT

A short description of assay [9]: qHTS assay to identify small molecule agonists of the AP-1 signaling pathway (AID 1159526; calls by dose curve).

Several values for one entry are separate records, joined by “and”; a condition that tells them apart may be missing. Identical values can stand only once. Records with an inconclusive call do not appear. A structure can be active in one record and inactive in another. Activity calls are given as the source filed them. Unless noted, calls follow the shape of the dose curve; as a rule, active = well fitted curve in the direction sought with a large enough effect in the repeat runs; inconclusive = weak or mixed curves; inactive = no such curve, though single readings can be large; an effect the other way counts as inactive or inconclusive.

With `N#CSCSc1nc2ccccc2s1`, the Potency is 12.3 µM (active) in assay [1]; 15.5 µM (active) in assay [2]; 12.3 µM (active) in [3]; 4.33 µM (active) in [4]; 13.7 µM (active) in [5]; 43.6 µM (active) in assay [6].

Consider `CCCCCCCCCCCCCC[n+]1ccccc1`, for which the Potency in [1] is 24.5 µM (active); in [2] it was 24.5 µM (active); in assay [3], 17.4 µM (active); in [4], 61.1 µM (active); in assay [5], 4.86 µM (active); in [6], 49 µM (active). Moreover, the Potency in assay [7] is 12.3 µM (active).

`COc1cc(C=C2CCC/C(=C\c3ccc(O)c(OC)c3)C2=O)ccc1O`: the Potency result in assay [3] is “inactive”. Also, the Potency in assay [4] is 29.8 µM (active); in [6] it was 26.8 µM (active).

As to `C[C@@]12C(=O)OC(=O)[C@]1(C)C1CCC2O1`, the Potency entry in assay [3] and in assay [7] was “inactive” in each case. Also, the Potency in [4] and in [5] was 4.22 µM (active) throughout.

Regarding `CC=O`, the Potency in assay [1] was 22.9 µM (active); in assay [2], 57.5 µM (active); in assay [3], 16.2 µM (active); in assay [4], 63.9 µM (active); in assay [5], 2.02 µM (active); in assay [7], 14.4 µM (active).

As for `O=C1c2c(O)ccc([N+](=O)[O-])c2C(=O)c2c([N+](=O)[O-])ccc(O)c21`, the Potency in [1] is 10.9 µM (active); in assay [2], 9.68 µM (active); in [3] it was 24.3 µM (active); in assay [4] it was 27.1 µM (active); in assay [5], 24.1 µM (active); in assay [6], 24.3 µM (active). Also, the Potency in [7] is 17.2 µM (active).

On to `CCC1(c2cnc[nH]2)Cc2ccccc2C1`, for which the Potency result in [1], in [2], in [3], in [4], in assay [5] and in assay [6] was “inactive” in each case. The Potency result in assay [8] and in [7] was “inactive” each time.

Take `O=C1C=CC(=O)N1c1ccccc1`: the Potency in assay [1] was 11 µM (active); in assay [2] it was 15.5 µM (active); in assay [3], 34.7 µM (active); in [4], 15.4 µM (active); in assay [5], 7.7 µM (active); in assay [6] it was 24.5 µM (active). In addition, the Potency in assay [7] was 15.5 µM (active). Further, the Potency entry in assay [8] is “inactive”.

On to `C=C(c1ccc(C(=O)O)cc1)c1cc2c(cc1C)C(C)(C)CCC2(C)C`, for which the Potency is 21.9 µM (active) and inactive in [1]; 21.3 µM (active) in [2]; 24.5 µM (active) and 19 µM (active) in [3]; 30.6 µM (active) in assay [4]; 24.3 µM (active) and 23.7 µM (active) in assay [5]; 30.9 µM (active) in assay [6]. Further, the Potency in assay [7] was 49 µM (active) and 23.9 µM (active).

Turning to `CCN=c1cc2oc3cc(NCC)c(C)cc3c(-c3ccccc3C(=O)OCC)c-2cc1C`, the Potency in [1] was 27.4 µM (active) and 24.5 µM (active); in [2], 48.8 µM (active) and 24.5 µM (active); in assay [3] it was 24.5 µM (active) and 38.9 µM (active); in [4], 27.2 µM (active) and 24.3 µM (active); in assay [5], 3.84 µM (active) and 6.86 µM (active); in [7], 38.8 µM (active) and 49 µM (active).

For `Brc1ccccc1-c1ccccc1`, the Potency result in assay [1], in assay [4], in assay [5], in assay [6] and in [8] was “inactive” in each case. Also, the Potency in assay [3] was 41.3 µM (active).

Turning to `c1ccc(Sc2ccccc2)cc1`, the Potency in [1] is 49 µM (active); in assay [3] it was 43.6 µM (active). Also, the Potency result in [2], in assay [4], in assay [5] and in assay [6] was “inactive” throughout.

Turning to `Clc1ccc(C(c2ccccc2Cl)C(Cl)Cl)cc1` (centres undefined), the Potency is 49 µM (active) and inactive in [1]; 49 µM (active) in [3]; 43.6 µM (active) and 23.9 µM (active) in assay [6]; 34.7 µM (active) and 23.9 µM (active) in assay [7]. Moreover, the Potency result in assay [2], in assay [4] and in assay [5] was “inactive” throughout.

In the case of `CCCCCCCOC(=O)c1ccc(O)cc1`, the Potency is 38.9 µM (active) in assay [2], 54.9 µM (active) in assay [3], 49 µM (active) in assay [6] and 55 µM (active) in assay [7]. The Potency entry in [4] and in assay [5] was “inactive” each time.

For the compound `Nc1ccc2cc3ccc(N)cc3nc2c1`, the Potency was 24.5 µM (active) and inactive in assay [1]; 26.6 µM (active) in assay [4]. Moreover, the Potency result in assay [3], in [5] and in [6] was “inactive” in each case.

On to `O=C1NCN(c2ccccc2)C12CCN(CCCC(c1ccc(F)cc1)c1ccc(F)cc1)CC2`, for which the Potency is 23.9 µM (active) in [3]; 33.5 µM (active) in assay [4]; 26.6 µM (active) in [5]; 21.3 µM (active) in [6]; 21.3 µM (active) in assay [7].

On to `CCCCCCOc1cc(C)c(O)c(C)c1C`, for which the Potency in assay [1] was 39.4 µM (active); in assay [2] it was 35.1 µM (active); in assay [3] it was 55.6 µM (active); in assay [4], 61.9 µM (active); in assay [5], 49.2 µM (active); in [6], 44.2 µM (active). Also, the Potency in [7] is 35.1 µM (active).

With `SCCCCCCCCS`, the Potency entry in [1], in [2], in [4], in assay [5], in assay [6] and in assay [9] was “inactive” throughout. For the same compound, in [7], the Potency result was “inactive”. The Potency in assay [3] was 34.7 µM (active).

On to `COc1cc(C(=O)NS(=O)(=O)c2ccccc2C)ccc1Cc1cn(C)c2ccc(NC(=O)OC3CCCC3)cc12`, for which the Potency entry in assay [1], in [2], in assay [3], in assay [4], in assay [5] and in assay [7] was “inactive” in each case.

In the case of `CCc1cccc(C)c1`, the Potency result in assay [1], in [2], in [3], in assay [4], in assay [5] and in assay [6] was “inactive” each time. Besides, the Potency result in [8] and in [7] was “inactive” throughout.

Take `CO[C@H]1C=CO[C@@]2(C)Oc3c(C)c(O)c4c(O)c(cc(O)c4c3C2=O)NC(=O)/C(C)=C\C=C/[C@H](C)[C@H](O)[C@@H](C)[C@@H](O)[C@@H](C)[C@H](OC(C)=O)[C@@H]1C`: the Potency entry in [1], in assay [2], in [3] and in assay [4] was “inactive” in each case. Further, the Potency was 43.6 µM (active) in assay [5], 49.3 µM (active) in [6] and 12.4 µM (active) in assay [7].

As to `CSc1c(Cl)c(Cl)c(Cl)c(Cl)c1Cl`, the Potency entry in [2], in [4] and in assay [5] was “inactive” each time. The Potency was 54.6 µM (active) in assay [3] and 43.4 µM (active) in assay [7].

Regarding `CC1CCCNC1` (centres undefined), in assay [1], the Potency was 47.9 µM (active). The Potency result in [2], in assay [3], in [4], in assay [5] and in assay [6] was “inactive” each time.

Regarding `Cc1cc(Nc2ccc(O)cc2)ccc1N`, the Potency result in assay [1], in [2], in [3], in assay [6] and in [8] was “inactive” each time.

`CN1[C@@H]2CC[C@@H]1CC(OC(=O)C(CO)c1ccccc1)C2` (some centres undefined): the Potency result in assay [3], in [4], in assay [6], in [9] and in assay [8] was “inactive” in each case.

Regarding `O=C(O)CCn1c2c(c3ccccc31)C[C@H](NS(=O)(=O)c1ccc(F)cc1)CC2`, the Potency result in assay [1], in assay [2], in [3], in [4], in assay [6] and in assay [7] was “inactive” in each case.

Consider `Oc1c(Br)cc(Br)c2cccnc12`, for which the Potency is 3.35 µM (active) in [1] and 1.51 µM (active) in assay [7]. In addition, the Potency entry in assay [3] and in [6] was “inactive” in each case.

`Clc1ccccc1CN1CCc2sccc2C1`: the Potency result in [1], in assay [2], in assay [3], in assay [4] and in assay [7] was “inactive” throughout.
